# Records with an inconclusive call do not appear. The source made the active and inactive calls. How the source made its calls: active means hit-call score of the fitted dose curve at least 0.9, where 1 is the maximum; inconclusive means response in the unintended direction; inactive means score below 0.9.
# Target: bovine Gamma-Aminobutyric Acid Type A Receptor BDZ, alpha 1 site (GABARa1), GABRA1 (gene 780973) (UniProt P08219)
# Assay: NVS_LGIC_bGABARa1: NovaScreen (NVS) Ligand-Gated Ion Channel Assay for bovine Gamma-Aminobutyric Acid Type A Receptor BDZ, alpha 1 site (GABARa1) (AID 2283321)
# Experimental: NVS_LGIC_bGABARa1 is a biochemical, single-readout assay that uses extracted gene-proteins from Bovine cortical membranes in a tissue-based cell-free assay. Measurements were taken 0.75 hour after chemical dosing in a 48-well plate.NVS_LGIC_bGABARa1 is one of one assay component(s) measured or calculated from the NVS_LGIC_bGABARa1 assay. It is designed to make measurements of radioligand binding, a form of binding reporter, as detected with scintillation counting signals by Filter-based radiodetection technology.Data from the assay component NVS_LGIC_bGABARa1 was analyzed into 1 assay endpoint. This assay endpoint, NVS_LGIC_bGABARa1, was analyzed in the positive analysis fitting direction relative to DMSO as the negative control and baseline of activity. Using a type of binding reporter, loss-of-signal activity can be used to understand changes in the binding as they relate to the gene GABRA1. Furthermore, this assay endpoint can be referred to as a primary readout, because the performed assay has only produced 1 assay endpoint. To generalize the intended target to other relatable targets, this assay endpoint is annotated to the ion channel intended target family, where the subfamily is ligand-gated ion channel.
# Binding assays used specific radioligands (tritiated, iodinated) with non-radioactive competitive displacement ligands in agonist or antagonist protocols (as indicated) and various reference compounds and inhibitors to titrate specific binding to receptors and transporters. Most enzyme assays (CYPs, kinases, phosphatases, proteases, HDACs) used recombinant protein and specific substrates (fluorescence mostly, some colorimetric and radioactive) and inhibitors, followed by a biochemical separation of substrate and product. All assays for the biochemical HTS were initially run in duplicate at a single concentration (10 uM for CYP450 assays and 25 uM for all others). Assay-chemical combinations meeting a pre-defined threshold (e.g., 30% inhibition and other criteria defined below) were then run in singleton concentration-response format with maximum concentration of 20 uM for CYPs and 50 uM for all others. Each assay was run with positive and negative controls, and concurrent controls on every plate. The follow-up (secondary) screen tested active chemical-pairs in concentration series, as well as a few additional assays not tested in the primary screen, some selected negative inactives, and several cases re-run in the concentration series for confirmatory purposes.
# Chain of bovine Gamma-Aminobutyric Acid Type A Receptor BDZ, alpha 1 site (GABARa1), GABRA1 (gene 780973) (P08219 whole entry, looked up): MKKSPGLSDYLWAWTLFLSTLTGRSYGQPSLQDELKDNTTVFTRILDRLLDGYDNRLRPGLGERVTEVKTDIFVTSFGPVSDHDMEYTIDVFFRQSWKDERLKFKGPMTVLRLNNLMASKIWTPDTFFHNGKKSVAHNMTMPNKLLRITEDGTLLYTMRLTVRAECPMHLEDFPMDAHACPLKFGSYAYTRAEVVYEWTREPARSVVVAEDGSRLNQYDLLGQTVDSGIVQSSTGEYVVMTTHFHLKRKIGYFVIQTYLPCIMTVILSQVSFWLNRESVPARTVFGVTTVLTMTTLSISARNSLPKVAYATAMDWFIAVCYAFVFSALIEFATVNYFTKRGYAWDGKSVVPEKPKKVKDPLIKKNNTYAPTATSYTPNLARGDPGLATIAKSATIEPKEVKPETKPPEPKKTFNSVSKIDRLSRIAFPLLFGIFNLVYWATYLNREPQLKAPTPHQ
Compound,outcome,AC50
CCOc1ccc2[nH]cc(C(=O)NCc3ccccc3)c(=O)c2n1,inactive,–
Clc1cc(Cl)c(Cl)cc1Cl,inactive,–
CC[C@H](C)[C@@H](C(=O)O)n1sc2ccccc2c1=O,inactive,–
C1=CCCC=CCCC=CCC1,inactive,–
Cc1[nH]nc2c1N=C(c1ccccc1Cl)c1cc([N+](=O)[O-])ccc1N2,–,2.29 µM (active)
CN(C[C@@H](CC[N+]12CCC(C3CCCCC3)(CC1)CC2)c1ccc(Cl)c(Cl)c1)C(=O)c1cc(C(F)(F)F)cc(C(F)(F)F)c1,inactive,–
CCOC(=O)C(C)(C)Oc1ccc(Cl)cc1,–,25 µM (active)
C#C[C@]1(O)CC[C@H]2[C@@H]3CCC4=CC(=O)CC[C@@H]4[C@H]3CC[C@@]21CC,–,2.23 µM (active)
NC(=Nc1ccccc1)Nc1ccccc1,–,21.8 µM (active)
CCC(C)N(C)C(=O)c1cc2ccccc2c(-c2ccccc2Cl)n1 (stereo not drawn),–,10.2 µM (active)
NC(=O)N(O)[C@@H]1C=C[C@H](Oc2cccc(Oc3ccc(F)cc3)c2)C1,inactive,–
NC(=O)Cn1c(=O)cc(CCN2CCN(c3nccc4sccc34)CC2)c2ccc(F)cc21,–,4.48 µM (active)
CCn1nc(C)c2c1C(=O)NCC(c1ccc(O)cc1)=N2,inactive,–
CNCc1ccc(NC(=O)c2c[nH]c3c2C(=O)CCC3)cc1,–,0.0626 µM (active)
CCSC(=O)N(CC(C)C)CC(C)C,inactive,–
CCCCCCCCCC(=O)O,–,19.7 µM (active)
O=C(OCCOCCOC(=O)c1ccccc1)c1ccccc1,–,1.4 µM (active)

Compound,outcome,AC50
COc1cccc(-c2ccc(/C=C\CN3CCCCCC3)cc2Cl)c1,–,11.7 µM (active)
c1ccc2[nH]c(-c3cscn3)nc2c1,inactive,–
NC(=O)N1c2ccccc2C=Cc2ccccc21,inactive,–
COCc1nnc(-c2ccc[n+]([O-])c2)n1-c1c(Cl)c(Cl)cc2[nH]c(=O)c(=O)[nH]c12,inactive,–
COc1nc(C)nc(NC(=O)NS(=O)(=O)c2ccccc2OCCCl)n1,inactive,–
CCCCOC(=O)c1ccc(O)cc1,–,35.1 µM (active)
CCCCc1ccc2c(n1)[C@@H](c1ccc(OC)cc1C[C@H](C)C(=O)O)[C@H](C(=O)O)[C@H]2c1ccc2c(c1)OCO2,inactive,–
C/C=C/C=C/C(=O)O,–,20.9 µM (active)
COC(=O)CSc1cc(N=c2sc(=O)n3n2CCCC3)c(F)cc1Cl,inactive,–
C#C[C@]1(O)CC[C@H]2[C@@H]3CCC4=CC(=O)CC[C@@H]4[C@H]3CC[C@@]21C,–,1.27 µM (active)
Cn1cnc([N+](=O)[O-])c1Sc1ncnc2nc[nH]c12,inactive,–
CC(C)(c1ccc(O)cc1)c1ccc(O)cc1,inactive,–
Nc1nc(N)c2nc(CNc3ccc(C(=O)N[C@@H](CCC(=O)O)C(=O)O)cc3)cnc2n1,inactive,–
CCN(CC)CCNc1ccc(CNC=O)c2sc3ccc(OC)cc3c(=O)c12,inactive,–
CN(C)CCCN1c2ccccc2Sc2ccc(Cl)cc21,inactive,–
Cc1cc(SC2=C(O)C[C@@](CCc3ccc(N)cc3)(C(C)C)OC2=O)c(C(C)(C)C)cc1CO,–,22.6 µM (active)

# — PubChem BioAssay (EPA / NIEHS)
